Compounds without any hit were thinned out: in the full panel of roughly 83,000, 20% have a hit.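 Interpretation: 100, growth as untreated; towards 0, rising growth inhibition; 0, no net growth; 0 to -100, cell death. Compounds scoring below 10 were considered active.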 A number with no mark means an inactive call. Activity calls are given as the source filed them.
Key:
Test in all cases: NCI-60 one-dose screen, 48 h (100 = growth as untreated, 0 = no growth, -100 = all killed)
HOP-62 NSCLC = settings: 10 µM unless noted
NCI-H460 lung = settings: 10 µM unless noted
A549/ATCC NSCLC = settings: 10 µM unless noted
MALME-3M melanoma = settings: 10 µM unless noted
RXF 393 renal = settings: 10 µM unless noted
SF-295 CNS = settings: 10 µM unless noted
SF-539 CNS = settings: 10 µM unless noted
UACC-257 melanoma = settings: 10 µM unless noted
SNB-75 CNS = settings: 10 µM unless noted
UO-31 renal = settings: 10 µM unless noted
CAKI-1 renal = settings: 10 µM unless noted
A498 renal = settings: 10 µM unless noted
HL-60(TB) leukemia = settings: 10 µM unless noted
MOLT-4 leukemia = settings: 10 µM
RPMI-8226 leukemia = settings: 10 µM unless noted
OVCAR-4 ovarian = settings: 10 µM unless noted
BT-549 breast = settings: 10 µM
HCC-2998 colon = settings: 10 µM unless noted
786-0 renal = settings: 10 µM unless noted
K-562 leukemia = settings: 10 µM unless noted

SMILES	growth (HOP-62 NSCLC)	growth (NCI-H460 lung)	growth (A549/ATCC NSCLC)	growth (MALME-3M melanoma)	growth (RXF 393 renal)	growth (SF-295 CNS)	growth (SF-539 CNS)	growth (UACC-257 melanoma)	growth (SNB-75 CNS)	growth (UO-31 renal)	growth (CAKI-1 renal)	growth (A498 renal)	growth (HL-60(TB) leukemia)	growth (MOLT-4 leukemia)	growth (RPMI-8226 leukemia)	growth (OVCAR-4 ovarian) [%]	growth (BT-549 breast)	growth (HCC-2998 colon)	growth (786-0 renal) [%]	growth (K-562 leukemia)
CC(=O)C1CCC2C3CC=C4CC(OC(=O)Cc5ccc(N(CCCl)CCCl)cc5)CCC4(C)C3CCC12C (centres undefined)	112%	101%	131%	109%	108%	108%	79.5%	116%	93.7%	109%	87.7%	105%	101%	73%	73.2%	99.4	92%	93.7%		
O=C1NC(=O)C(O)(C2(O)C(=O)NC(=O)NC2=O)C(=O)N1	97.6%	100%		57.9%		133%	88%		94%	86.1%	104%	89.1%	85.9%	85.2%	75.6%	108		-55.7% (active)	93.4	87.9%
O=C(Nc1ccc(S(=O)(=O)F)cc1)Oc1ccccc1	93.3%	102%	97.2%	101%	95.3%	96.8%	104%	111%		87%	105%	97.6%	105%	109%	92.3%	97	98.2%	110%	102	100%
CC(C)[C@]12O[C@H]1[C@@H]1O[C@]13[C@]1(O[C@H]1C[C@H]1C4=C(CC[C@@]13C)C(=O)OC4)[C@@H]2OC(=O)OC(C)(C)C	16.6%	2.11% (active)	16.7%	-35.6% (active)	-52.2% (active)	-28.7% (active)	-20.2% (active)	-7.48% (active)	-60.5% (active)	1.21% (active)	-49.8% (active)	-36.6% (active)	-15.7% (active)	-3.98% (active)	20.6%	29.3	-12.2% (active)	-38% (active)	11.9	
CC1(C)N=C(N)N=C(N)N1c1ccc(OCCCCNC(=O)c2ccc(S(=O)(=O)F)cc2)c(Cl)c1	102%	19.8%	51%	71.3%	76.3%		64.9%	54.7%	87.7%	77%	99.2%	105%	36.2%	57.9%	89.9%	107	79.5%	83.1%	40.9	16.2%
FC(F)=C(F)c1ccccc1	87.4%	109%	108%	101%	112%	96.5%	103%	116%		83.7%	109%	100%	90.8%	92.6%	97.5%	111	96%	114%	101	89.2%
Cc1ccc(C[As+](c2ccccc2)(c2ccccc2)c2ccccc2)cc1	9.44% (active)	2.34% (active)	7.2% (active)	25%	8.64% (active)	-15.6% (active)	24.1%	-17.5% (active)	15.1%	69%	60.1%	-11% (active)	-26.8% (active)	14%	-8.65% (active)	23.6	-4.76% (active)	16.2%	13.5	9.47% (active)
CC(N)Cc1ccc(O)cc1 (centres undefined)	111%	109%	103%	98.6%	112%	118%	117%	94.6%		79.3%	103%	80.7%	90.2%	83.4%	98.3%	124	126%	111%	98.6	94.8%
